# TDP-43 yeast inh = inhibitors of TDP-43 toxicity in yeast; TDP-43 expressing yeast growth rescue, BacTiter-Glo, 24 h; 1.8% of 410,000 active; Potency, µM (series often up to 46.1 µM), for the others: at the top dose growth rescue (activation), hits mostly activators; note: % of control where 0% means no effect; nearly all actives have a fitted effect of over 50% in size
#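 Growth rescue of TDP-43-toxic yeast measured as ATP luminescence (BacTiter-Glo). Cells grown to mid-log in raffinose, induced in galactose at OD600=0.02, exposed to compound 24 hr at 30 deg C.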
# FUS yeast rescue = rescues growth of FUS-expressing yeast. 0.24% of 390,000 active. AID 1347120. Potency, µM (titrated, usually from 76.6 µM), most hits filed as activators. S. cerevisiae FUS-expressing, growth rescue, OD600, 24 h;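 note: plate controls were DMSO vehicle for no effect and reference control for full effect; nearly all actives have a fitted effect of over 55% in size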
#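 Yeast FUS proteinopathy model; galactose-induced FUS (2%), starting OD 0.005. Cpds in dilution series, 24hr, 30C, 99% humidity. Abs 600 nm growth. Pos ctrl CP55940 (top 92uM final); neg ctrl DMSO.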
# Abeta yeast res = A-beta toxicity reversal in yeast. yeast expressing A-beta42, growth rescue, OD600, 48 h; response scale: 0% DMSO, 100% iron-clioquinol control. Potency, µM (doses to about 46.1 µM), hits mostly activators. 0.063% of 410,000 active; note: nearly all actives have a fitted effect of over 55% in size
#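 Growth rescue measured by 600 nm absorbance after 48 h yeast culture at 30 C with compound. Values normalized between DMSO and an equimolar ferric chloride plus clioquinol control.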
# aSyn rescue = rescues yeast growth from alpha-synuclein toxicity; Yeast expressing alpha-synuclein, growth rescue, BacTiter-Glo, 24 h; 0.14% of 370,000 active; Potency, µM (doses to about 46.1 µM), inactives show at the highest dose growth rescue (activation), actives largely listed as activators; note: % of control where 0% means no effect; nearly all actives have a fitted effect of over 65% in size
#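 Rescue of yeast growth: cells expressing toxic alpha-synuclein, induced in galactose at OD600 0.02, incubated with compound 24 h at 30 C. ATP luminescence quantified growth; inhibitors of toxicity appear as activators.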
# MBNL1 CUG block = MBNL1-poly(CUG) RNA binding inhibition; Q9NR56; TR-FRET MBNL1-His/biotin-(CUG)12 binding, 665/545 ratio; Potency, µM (titrated, usually from 57.5 µM), for inactives: at the highest dose activity change, negative = inhibition, hits mostly inhibitors; 0.036% of 280,000 active; AID 2675; active = well fitted inhibition curve with a large enough effect in the signal ratio, with a control signal flat, not every such curve was filed as active; inconclusive = small, poorly fitted or top-dose-only effect, or effect the other way, or a change in a side signal; inactive = no such curve, though single readings can be large or run the other way; the % refers to the signal ratio; note: % is set by controls: 0 for no effect and ±100 for the full control effect
# Target sequence (Q9NR56 whole entry, looked up): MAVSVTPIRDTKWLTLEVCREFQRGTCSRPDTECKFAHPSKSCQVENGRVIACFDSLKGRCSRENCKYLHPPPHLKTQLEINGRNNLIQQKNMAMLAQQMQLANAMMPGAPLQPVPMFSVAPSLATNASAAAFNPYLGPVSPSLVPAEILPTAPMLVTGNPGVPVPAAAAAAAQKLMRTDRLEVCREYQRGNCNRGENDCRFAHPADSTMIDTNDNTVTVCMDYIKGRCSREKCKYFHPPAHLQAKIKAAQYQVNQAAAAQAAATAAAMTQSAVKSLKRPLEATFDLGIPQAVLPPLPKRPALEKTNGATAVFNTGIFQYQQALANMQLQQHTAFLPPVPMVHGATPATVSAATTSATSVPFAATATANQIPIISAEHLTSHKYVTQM
#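 Inhibition of protein-RNA binding appears as loss of TR-FRET between terbium anti-His antibody on MBNL1-His and streptavidin-XL665 on biotin-(CUG)12. Activity is normalized to buffer-only and uninhibited-complex controls.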
# GRP78 ERSR act = ER stress response induction in glioma; U87-MG GRP78 promoter luciferase reporter, 16 h; Potency, µM, for the others: top-dose activation, hits mostly activators; 0.02% of 420,000 active; note: series mostly up to about 76 µM; % of control where 0% means no effect; nearly all actives have a fitted effect of over 35% in size
#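 ERSR induction read as luciferase luminescence (Bright-Glo, 10 min at room temperature) in stably transfected human U87-MG glioma cells exposed to compounds for 16 h, using GRP78 as sensor.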
# An asterisk follows results filed as active; i = inactive; ? = inconclusive; · = not tested or not shown; [ ] = remark or other dose. Most compounds without a hit are left out; they make up all but 2% or so of the library. Unless noted, calls come from the whole dose curve; as a rule, active = well fitted curve in the direction sought with a large enough effect; inconclusive = small, poorly fitted or top-dose-only effect, or another doubt; inactive = no such curve, though single readings can be large; an effect the other way counts as inactive or inconclusive. Potency is the fitted concentration of half-maximal effect.
SMILES,TDP-43 yeast inh,FUS yeast rescue,Abeta yeast res,aSyn rescue,MBNL1 CUG block,GRP78 ERSR act
CN(CC(=O)Nc1ccccc1Br)C(=O)c1cc2c(s1)CCCCC2,17.8µM*,i,i,1.7%,·,7.2%
N#Cc1ccccc1OCC(=O)Nc1nc(-c2ccccn2)cs1,25.1µM*,i,?,?,·,0.7%
COC(=O)c1sccc1NC(=O)c1ccc(C)o1,4.0%,i,i,4.8%,7.9%,-2.5%
CC1Nc2ncnc(N3CCc4ccccc4C3)c2N(Cc2ccc(Br)cc2)C1=O (configuration not stated),11.2µM*,?,i,?,·,1.4%
N#Cc1ccc(-c2ccc(OCC(=O)NCCCN3CCCC3=O)cc2)cc1,12.6µM*,i,i,-11.8%,0.9%,-2.0%
CSc1ccc(S(=O)(=O)Nc2ccc(F)cc2)cc1,12.6µM*,i,i,15.9%,0.7%,6.6%
CCOC(=O)N1CCN(C(=O)C[C@@H]2C(=O)N3CCCC4=C3[C@@]2(C(=O)OCC)CCC4)CC1,·,i,·,·,·,·
CC(=O)Nc1cccc(-c2csc(Nc3ccc(Cl)cn3)n2)c1,22.4µM*,i,i,3.0%,7.1%,-2.0%
O=C(Nc1ncc2c(n1)-c1ccccc1CC2)c1ccc(F)cc1,10µM*,i,i,5.1%,-3.7%,-1.8%
Cc1nc(NC(=O)C(C)(C)C)sc1-c1nc(N)sc1-n1cc(-c2ccccc2)nn1,6.7%,i,i,2.2%,·,·
COc1ccc(-n2nc(C(=O)Nc3ccc(C(C)=O)cc3)nc2-c2ccccc2)cc1,22.4µM*,i,i,·,·,-3.5%
Cc1cc(=O)[nH]c(N2CCCNCC2)n1,-0.4%,i,i,-4.0%,-5.7%,-6.8%
COc1cccc(C(O)c2nc(-c3ccc4ccccc4c3)cs2)c1 (configuration not stated),22.4µM*,?,i,?,·,3.9%
Cc1cccn2c(=O)c(C=O)c(N3CCCCC3)nc12,-2.0%,i,i,7.8%,2.9%,3.2%
CCOC(=O)N1CCC(NC(=O)c2cc3c(-c4ccc(OC)c(OC)c4)nn(C)c3s2)CC1,-1.0%,i,i,-4.4%,-4.3%,-3.2%
CCOc1ccc(Cl)cc1-c1cc(C(=O)NCC2CCCCC2)[nH]n1,14.1µM*,i,i,-0.6%,·,-3.0%
COC(=O)C1CCN(Cc2ccc3c(c2)CN(C(=O)c2cc(C)oc2C)CCO3)CC1,·,·,·,·,·,-2.4%
Cc1nc2ccc(NC(=O)c3cccc(C(F)(F)F)c3)cc2o1,11.2µM*,i,i,-11.5%,-2.2%,3.3%
COc1ccc(-c2nnc3n2N=C(c2cccc([N+](=O)[O-])c2)CS3)cc1,·,i,·,·,·,·
C/C=C(\C)C(=O)NCCN1Cc2ccccc2OC(c2ccccc2OC)C1 (configuration not stated),·,·,·,·,·,4.9%
COc1cc(NC(=O)C(Cc2ccccc2)n2cccc2)cc(OC)c1 (configuration not stated),20µM*,i,i,4.7%,12.9%,-1.7%
COc1ccc(NC(=O)CN(C)C(=O)c2cc3c(s2)CCCCC3)cc1,28.2µM*,i,i,0.1%,-1.5%,-3.4%
COc1ccc(Cl)cc1-c1cc(C(=O)NCc2cccs2)[nH]n1,11.2µM*,i,i,6.9%,·,1.6%
COc1ccccc1NC(=O)OC1CCC12CCCCC2 (configuration not stated),·,i,·,·,·,·
CCN(CC)S(=O)(=O)c1ccc(N2CCOCC2)c(NC(=O)c2ccccc2)c1,22.7%,i,i,8.7%,3.5%,-2.7%
S=C(Cc1ccccc1)Nc1ccccc1,8.91µM*,·,i,1.5%,·,-1.3%
O=C(Nc1cccc(-c2nc3ccccc3s2)c1)C1=COCCO1,20µM*,·,i,-1.2%,-0.9%,6.1%

# Source: PubChem BioAssay (National Center for Advancing Translational Sciences (NCATS))
